# The list is not random: actives were taken first. Their share in the collection is about 28%.
# CYP2C9 inhib: blockers of cytochrome P450 2C9 activity – biochemical, luminescence, ADME assay, primary screen | actives 20% (n = 96,000) | CYP2C9 Supersomes, luciferin-H conversion | AID 777, 2007 | inhibition, % at 5 µM | P11712;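 active = blocking of liver enzyme CYP2C9 beyond about 50% at 5 µM, limit read from the data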
# CYP2C19 inh: blockers of cytochrome P450 2C19 activity – biochemical, luminescence, ADME assay, primary screen; CYP2C19 Supersomes, luciferin-H EGE luminescence, 30 min; inhibition, % at 5 µM; actives 21% (n = 96,000); AID 778, 2007;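 active = CYP2C19 inhibition above a set limit at 5 µM in the primary screen, cut at about 50% in these data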;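 note: plate controls were negative control wells for no effect and 2.5 mM tranylcypromine positive control for full effect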
# Target sequence (P33261 whole entry, looked up): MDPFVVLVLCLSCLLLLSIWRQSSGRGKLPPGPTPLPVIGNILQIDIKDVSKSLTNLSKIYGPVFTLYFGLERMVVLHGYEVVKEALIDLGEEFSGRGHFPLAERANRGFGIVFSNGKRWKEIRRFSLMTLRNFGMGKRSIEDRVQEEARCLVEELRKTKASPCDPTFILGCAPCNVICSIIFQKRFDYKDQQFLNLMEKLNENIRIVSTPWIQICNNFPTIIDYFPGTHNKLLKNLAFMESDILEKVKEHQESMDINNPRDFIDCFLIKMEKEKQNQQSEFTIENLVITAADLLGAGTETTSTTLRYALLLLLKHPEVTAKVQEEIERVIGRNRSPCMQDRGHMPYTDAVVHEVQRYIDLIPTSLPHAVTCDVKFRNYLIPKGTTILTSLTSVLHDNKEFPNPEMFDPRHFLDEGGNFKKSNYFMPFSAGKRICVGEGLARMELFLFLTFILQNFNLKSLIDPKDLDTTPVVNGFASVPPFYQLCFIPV
# CYP2C9 activ: human CYP2C9 activators, primary screen, biochemical, luminescence | actives 1.4% (n = 96,000) | activation factor at 5 µM | Cytochrome P450 2C9 (Homo sapiens), P11712 | AID 1024, 2008 | recombinant CYP2C9, luciferin-H conversion; active compounds read high; factor 1 = untreated enzyme, 0 = blocked;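 active = activation factor of 2 or more for CYP2C9 at a 5 µM dose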;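 note: 0 = sulfaphenazole-blocked wells and 1 = vehicle-only wells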
# Pyk2 oligo antag: antagonists of Pyk2 self-association, primary screen, Q293 cells, FERM NanoBiT luminescence, HTS; Protein-tyrosine kinase 2-beta (Homo sapiens), Q14289; active compounds read low; z-score (the deposit names both 25 µM and 10 µM); actives 0.83% (n = 99,000); AID 1347419, 2020;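 active = Z-score of -3 or lower, scaled per plate to the spread of control and sample wells; inactive = z-score above -3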;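 note: negative z-score means lost luminescence so less FERM oligomerization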
# CYP2C19 act: human CYP2C19 activators, primary screen, biochemical, luminescence; Cytochrome P450 2C19 (Homo sapiens), P33261; activation factor at 5 µM; 96,000 tested, under 10 active; AID 1025, 2008; recombinant CYP2C19, luciferin-H EGE luminescence; active compounds read high; 0 = fully inhibited enzyme, 1 = untreated enzyme;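 active = activation factor of at least 2 at 5 µM in the primary screen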;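 note: 0 = wells with 2.5 mM tranylcypromine and 1 = vehicle-only wells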
# * = called active by the depositor; · = no result given.
SMILES,CYP2C9 inhib,CYP2C19 inh,CYP2C9 activ,Pyk2 oligo antag,CYP2C19 act
CCC1=Nc2ccc(Br)cc2C(c2ccccc2)N1CC(=O)OC (stereo not drawn),6,16,0.9,-0.88,0.8
COc1ccc2cc(-c3csc(-c4cccnc4)n3)ccc2c1,2,75*,1,-0.61,0.2
CCCCN(CC)S(=O)(=O)c1ccc(C(=O)Nc2nnc(CSC)o2)cc1,82*,-4,0.2,-1.8,1
Cc1ccc(S(=O)(=O)NCC(=O)OCc2csc(-c3ccccc3)n2)cc1,·,·,·,0.88,·
Cc1ccc(S(=O)(=O)n2nc(-c3ccc(Cl)cc3)nc2NCc2ccco2)cc1,48,68*,0.5,-0.7,0.3
CC1(C)CC(=O)C2=C(C1)N(Cc1ccco1)C(=O)C2(NC(=O)c1ccc(Cl)cc1Cl)C(F)(F)F (stereo not drawn),7,83*,0.9,-0.01,0.2
COc1ccccc1N1CCN(C(=O)c2nn(-c3ccccc3OC)c(=O)c3ccccc23)CC1,58*,49,0.4,-1.7,0.5
O=C(Cn1[nH]c(=O)c2ccccc2c1=O)NCc1cccnc1,63*,11,0.4,0.04,0.9
CCN(c1ccccc1)S(=O)(=O)c1ccc(NC(=S)NC(=O)c2ccc(Br)o2)cc1,67*,23,0.3,-0.89,0.8
COC(=O)c1cccnc1-n1c(=O)c2cccnc2n(Cc2cccc(OC)c2)c1=O,43,78*,0.6,·,0.2
CNS(=O)(=O)c1cccc(C(=O)OCc2cc(Cl)cc3c2OCOC3)c1,-92,78*,1.9,-0.45,0.2
O=C(CN(Cc1ccc(F)cc1)C(=O)C1CSC(=O)C1)NC1CCCCC1 (stereo not drawn),11,40,0.9,0.88,0.6
O=C(O)CCCc1nc(-c2ccccc2)no1,-4,-4,1,-0.02,1
CCOc1ccc(CCNC(=O)Cn2c(-c3nonc3N)nc3ccccc32)cc1OCC,70*,45,0.3,0.35,0.6
CCOC(=O)C1CCCN(c2cc(=O)n(Cc3ccc(F)cc3)c(=O)[nH]2)C1 (stereo not drawn),5,3,1,0,1
Cc1ccc(C)c(S(=O)(=O)N2CCN(C(=O)c3cnccn3)CC2)c1,51*,51*,0.5,1,0.5
COC(=O)CSc1nc2ccccc2o1,11,3,0.9,1,1
O=C(Cn1c(C(F)(F)F)nc2ccccc21)c1ccc(Cl)cc1,44,100*,0.6,-0.02,0
O=C(c1cc(-c2cccs2)nc2ccccc12)N1CCN(S(=O)(=O)c2cccc(F)c2)CC1,69*,0,0.3,0.38,1
O=C(CSc1n[nH]c(-c2cccs2)n1)NCc1cccs1,25,69*,0.8,1,0.3
CC(=O)Oc1ccc2c(c1)c(C(C)=O)c(C)n2C,6,8,0.9,0.52,0.9
COc1ccc(N(C(=O)c2cccc([N+](=O)[O-])c2)S(=O)(=O)c2ccc3c(c2)n(C)c(=O)n3C)cc1,42,47,0.6,-2.2,0.5
COc1ccc(OC)c2c1CCC2=O,·,·,·,2.6,·
CCOC(=O)CNC(=O)C(=O)c1c(O)[nH]c2ccccc12,-5,3,1,-0.06,1
Cn1cccc1Cc1nnc(SCC(=O)Nc2ccc3c(c2)OCO3)n1-c1ccc(F)cc1,44,40,0.6,·,0.6
SMILES,CYP2C9 inhib,CYP2C19 inh,CYP2C9 activ,Pyk2 oligo antag,CYP2C19 act
O=C(Cc1cccs1)Nc1nncs1,-7,-11,1.1,0.92,1.1
CCOc1cccc(C2c3c(oc4cc(C)c(C)cc4c3=O)C(=O)N2CCCN(C)C)c1 (stereo not drawn),50,-5,0.5,·,1.1
CC1(c2ccc(Cl)cc2)NC(=O)N(CC(=O)NC(=O)NCc2ccco2)C1=O (stereo not drawn),67*,66*,0.3,-0.37,0.3
Cc1nc(SCC(=O)Nc2cccc(Cl)c2)n[nH]1,23,64*,0.8,-0.89,0.4
COC(=O)c1ccc(CSc2nccn2C)cc1,-11,65*,1.1,0.56,0.3
CCOC(=O)N1CCC(Nc2c(NCCN3CCN(c4ccccc4F)CC3)c(=O)c2=O)CC1,25,4,0.7,·,1
CC(C)C(=O)Nc1ccccc1C(=O)N/N=C/c1ccc([N+](=O)[O-])cc1,25,24,0.8,0.74,0.8
Cc1c(NC(=O)c2ccc(Br)o2)c(=O)n(-c2ccccc2)n1C,5,7,1,-0.1,0.9
CCC(C)NC(=O)NC(=O)N(C1CCCCC1)S(C)(=O)=O (stereo not drawn),11,3,0.9,0.37,1
Cc1ccc(C(C)C)c(OCc2nnc(SCC(=O)Nc3ncc(C)s3)n2C)c1,-4,3,1,0.6,1
CN(Cc1ccccc1)S(=O)(=O)c1ccc2c(c1)OCCO2,-82,87*,1.8,-2.4,0.1
CN(C)C(CNC(=O)CN1C(=O)NC2(CCc3ccccc32)C1=O)c1ccco1 (stereo not drawn),18,-10,0.8,0.63,1.1
CCc1cccc(NC2c3ccccc3C(=O)N2c2cccnc2)c1 (stereo not drawn),53*,97*,0.5,·,0
OC(CNCc1ccco1)COc1ccccc1 (stereo not drawn),-14,38,1.1,0.09,0.6
Cc1ccc(S(=O)(=O)Cc2ccc(C(=O)N3CCc4ccccc4C3)o2)cc1,56*,92*,0.4,·,0.1
N#Cc1ccccc1OCC(=O)Nc1c(C(=O)C2CC2)oc2ccccc12,38,23,0.6,-0.86,0.8
Clc1cccc2sc(-c3nnc(-c4ccccc4)o3)c(Cl)c12,·,·,·,-0.24,·
CCOC(=O)CNc1c(N2CCN(c3ccccn3)CC2)c(=O)c1=O,5,7,0.9,·,0.9
O=C(CSc1n[nH]c(-c2cccs2)n1)N1CCN(S(=O)(=O)c2ccc3ccccc3c2)CC1,2,23,1,1.5,0.8
O=[N+]([O-])c1ccc(N2CCN(S(=O)(=O)c3ccc(Cl)cc3)CC2)cc1NCc1cccnc1,53*,5,0.5,-2.8,1
COc1ccc2[nH]c(=O)c(CN(C(C)=O)c3cccc(C)c3)cc2c1,40,24,0.6,0.34,0.8
CC(=O)C(C)Oc1cc(C)cc2oc(=O)c(C)c(C)c12 (stereo not drawn),57*,28,0.4,-0.17,0.7
CCOc1ccccc1NC(=O)CCC(=O)Nc1ccccc1OCC,-166,47,2.7*,1.6,0.5

# Compound activity from PubChem.
